# Experimental data taken from PubChem BioAssay (EPA / NIEHS).
# Results filed as inconclusive are left out. Activity calls are given as the source filed them. How the source made its calls: active means hit-call score of the fitted dose curve at least 0.9, where 1 is the maximum; inconclusive means response in the unintended direction; inactive means score below 0.9.
# Target: Retinoic acid receptor alpha (Homo sapiens) (UniProt P10276)
# Experiment: ATG_RARa_TRANS: Attagene TRANS-FACTORIAL HepG2 Assay for human Retinoic Acid Receptor alpha (RARa) (AID 2283005)
# Method: ATG_TRANS is a cell-based, multiplexed-readout assay that uses HepG2, a human liver cell line, with measurements taken at 24 hours after chemical dosing in a 24-well plate.ATG_RARa_TRANS is one of 30 assay component(s) measured or calculated from the ATG_TRANS assay. It is designed to make measurements of mRNA induction, a form of inducible reporter, as detected with fluorescence intensity signals by Reverse transcription polymerase chain reaction (RT-PCR) and Capillary electrophoresis technology.Data from the assay component ATG_RARa_TRANS was analyzed into 1 assay endpoint. This assay endpoint, ATG_RARa_TRANS, was analyzed in the positive analysis fitting direction relative to DMSO as the negative control and baseline of activity. Using a type of inducible reporter, measures of mRNA for gain-of-signal activity can be used to understand the reporter gene at the transcription factor-level as they relate to the gene RARA. Furthermore, this assay endpoint can be referred to as a primary readout, because this assay has produced multiple assay endpoints where this one serves a reporter gene function. To generalize the intended target to other relatable targets, this assay endpoint is annotated to the nuclear receptor intended target family, where the subfamily is non-steroidal.
# Human liver HepG2 cells are transiently transfected with multiple reporter transcription units (MRTUs) in 6-well plates using FuGene 6 reagent (Roche; 3 ml FuGene/1 mg DNA). The MRTU constructs are regulated by a cis-regulating element (promoter). […] A major difference between the CIS and TRANS system is that in CIS activities of endogenous TFs are measured, whereas the TRANS assay evaluates changes in activities of exogenous, chimeric NR-Gal4 proteins. […] At the end of 24 hour incubation, total RNA was isolated using TriZol reagent (Invitrogen). The isolated RNA is then reverse-transcribed using oligo(dT) primer and Mo-MLV reverse transcriptase (Invitrogen) with DNAse I (Ambion) treatment for 30 min. The one-tenth of the produced cDNA was amplified by PCR using Taq DNA polymerase (Invitrogen) and two reporter sequence-specific primers. The PCR products were fluorescently labeled by primer extension with 6-arboxyfluorescein (6-FAM) 5'-labeled reporter sequence-specific primer (2 min at 95 C, 20 s at 68 C and 10 min at 72 C) and these products were digested with 5U of HpaI (New England Biolabs) for 2h at 37 C. The fragments were purified using Qiaquick PCR columns (Qiagen), analyzed on an ABI 3130xL genetic analyzer (Applied Biosystems) with peak positions identified by using a set of X-rhodamine (ROX)-labeled MapMarker1000 molecular weight standards (BioVentures). The raw capillary electrophoresis data was processed using Attagraph software (Attagene).
# Retinoic acid receptor alpha (Homo sapiens), sequence (P10276 whole entry, looked up): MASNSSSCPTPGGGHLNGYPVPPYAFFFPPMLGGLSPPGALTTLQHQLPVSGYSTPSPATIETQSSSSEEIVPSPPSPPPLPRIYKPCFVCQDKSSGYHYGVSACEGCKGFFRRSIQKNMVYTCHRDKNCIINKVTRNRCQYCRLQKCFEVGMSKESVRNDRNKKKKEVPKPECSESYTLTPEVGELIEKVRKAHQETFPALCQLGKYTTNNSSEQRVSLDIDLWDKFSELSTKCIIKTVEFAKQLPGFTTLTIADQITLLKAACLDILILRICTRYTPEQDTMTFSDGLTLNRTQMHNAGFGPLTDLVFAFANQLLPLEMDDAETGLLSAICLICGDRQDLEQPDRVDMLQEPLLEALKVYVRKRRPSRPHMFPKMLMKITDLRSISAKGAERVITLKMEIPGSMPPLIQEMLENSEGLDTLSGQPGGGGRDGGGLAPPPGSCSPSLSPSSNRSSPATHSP
row,SMILES,outcome
1,Cn1[nH]nnc1=S,inactive
2,C=C(C)C(=O)OCC1CO1 (stereo not given),inactive
3,O=C(O)C(F)(F)OC(F)(F)C(F)(F)OC(F)(F)F,inactive
4,N#Cc1c(-c2ccc(Cl)cc2)[nH]c(C(F)(F)F)c1Br,inactive
5,NC(=O)C(F)(F)C(F)(F)F,inactive
6,OCC(F)(F)OC(F)(F)C(F)(F)OC(F)(F)C(F)(F)OC(F)(F)F,inactive
7,O=C(O)C(F)(OC(F)(F)C(F)(F)C(F)(F)F)C(F)(F)F (stereo not given),inactive
8,ClC(Cl)c1ccccc1,inactive
9,CCOP(=O)(O)C(N)=O,inactive
10,CCCN(CCC)c1c([N+](=O)[O-])cc(C(C)C)cc1[N+](=O)[O-],inactive
11,CCCCCCCc1ccc(O)cc1,inactive
12,Cc1ccc(C(=O)Cl)cc1,inactive
13,FC(F)(F)C(F)(C(F)(F)F)C(F)(F)C(F)(F)CC1CO1 (stereo not given),inactive
14,COP(=O)(O)OC,inactive
15,CC(C)Nc1ccc(Nc2ccccc2)cc1,inactive
16,O=[N+]([O-])c1ccccc1,inactive
17,CC(=O)CCc1ccc2c(c1)OCO2,inactive
18,CC1(C)CN=C(NN=C(/C=C/c2ccc(C(F)(F)F)cc2)/C=C/c2ccc(C(F)(F)F)cc2)NC1,inactive
19,O=c1[nH]c2ccccc2c(=O)o1,inactive
20,O=S(=O)(F)C(F)(F)C(F)(F)C(F)(F)C(F)(F)C(F)(F)C(F)(F)C(F)(F)C(F)(F)F,inactive
21,CN(C)C(=O)Cl,inactive
22,O=C(O)C(F)(F)C(F)(F)C(=O)O,inactive
23,CCCCOCCOP(=O)(OCCOCCCC)OCCOCCCC,inactive
24,Cc1c([N+](=O)[O-])cc2c(c1[N+](=O)[O-])C(C)(C)CC2(C)C,inactive
25,ClC1=C(Cl)C2(Cl)C3C(Cl)C(Cl)CC3C1(Cl)C2(Cl)Cl (stereo not given),inactive
26,CC(O)C(F)(F)C(F)(F)F (stereo not given),inactive
27,CO/N=C(/C(=O)OC)c1ccccc1COc1ccccc1C,inactive
28,Nc1ccc2ccccc2c1,inactive
29,CCNc1nc(Cl)nc(NC(C)(C)C)n1,inactive
30,c1cc2c3c(cccc3c1)CC2,inactive
